Data taken from PubChem BioAssay (NCI).
This is part of a sample that, as a whole, favours compounds with a hit. Of some 83,000 tested, about 20% had one in any assay.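 Cell lines were cultured in 96-well plates, exposed to a single compound concentration, and assessed for percent growth 48 hours later.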 Unmarked numbers belong to inactive results. Activity calls are given as the source filed them. How the source made its calls: active means growth percent below 10; inactive means the rest.

Each compound was assayed on SF-295 CNS (assay: NCI-60 one-dose screen, 48 h (100 = growth as untreated, 0 = no growth, -100 = all killed)). Conditions: 10 µM unless noted.
Work on `C=CC(=O)Nc1cccc(-c2nc(SC)nc(NCc3ccccc3)c2C#N)c1` yielded a growth of 67.8%.
Compound `COC(=O)c1ccc2oc(NC(=O)c3ccc(Nc4ccc([N+](=O)[O-])cc4C)c([N+](=O)[O-])c3)nc2c1` has a growth of 98.8%.
With `COc1cc(/C=C/c2cc(/C=C/c3ccc(O)c(OC)c3)n(-c3c(Cl)cccc3Cl)c(=O)n2)ccc1O` the growth was 75.4%.
Work on `CSc1nc(Nc2cccc(NC(=O)CCl)c2)c(C#N)c(-c2cccc([N+](=O)[O-])c2)n1` yielded a growth of 95.4%.
`CC(C)(C)N1CCC1CN` (stereo not drawn) gave a growth of 115%.
`Cc1ccc(NC(=O)/C=C/c2ccccc2)c(C(N)=O)c1` showed a growth of 15.2%.
In the case of `COc1ccc(-n2nc(C)c3c(Nc4ccc(NC(=O)Nc5cccc(C(F)(F)F)c5)cc4)ncnc32)cc1`, the growth was -44.1% (active).
`O=C1OCC2=C1C(c1ccncc1)c1cc3c(cc1N2CCO)OCO3` (stereo not drawn) showed a growth of 102%.
Work on `C#Cc1cccc(NC(=O)c2ccccc2NC(=O)C=C)c1` yielded a growth of 105% [8.25 µM].
In the case of `CCOc1cc2ncc(C#N)c(Nc3ccc(F)c(Cl)c3)c2cc1NC(=O)CC1CCSS1` (stereo not drawn), the growth was -36.8% (active).
`CN(Cc1cc(Cl)cc(Cl)c1O)Cc1cc(Cl)cc(Cl)c1O` showed a growth of 58.1%.
Compound `CC(=O)O[C@H]1[C@@H]2OC(=O)C(CSc3ccccc3)[C@@H]2C[C@H]2O[C@]2(C)CC/C=C(\C)CCC[C@@H]1C` (stereo partly drawn) has a growth of 49.3%.
`COc1ccc(/C=N/C2=C(C#N)C(c3ccc(N(C)C)cc3)c3ccc4ccccc4c3O2)cc1` (stereo not drawn) gave a growth of 39.1%.
`C[n+]1ccccc1/C=C/c1ccc2cccc(O)c2n1` was tested, and the growth was 109%.
Compound `Cc1nn(-c2ccc(F)cc2)c2ncnc(Oc3ccc(NC(=O)Nc4ccc(Cl)c(C(F)(F)F)c4)cc3)c12` has a growth of 102%.
Compound `COc1ccc(C(=O)c2sc3nc(C)cc(C)c3c2N)cc1OC` has a growth of 89.8%.
With `C=CC(=O)Nc1cccc(-c2nc(SC)nc(Nc3ccccc3OC)c2C#N)c1` the growth was 80.3%.
`Nc1nc2ncc(CCNc3ccc(C(=O)O)cc3)nc2c(=O)[nH]1` gave a growth of 110%.
In the case of `CCCSc1ccc2nc(NC(=O)OC)[nH]c2c1`, the growth was -2.45% (active).
For `CCCc1cc(=O)n2c(C(=O)Nc3ccc(F)cc3)c(C(=O)Nc3ccc(F)cc3)sc2n1`, the growth was 73% [30 µM].
In the case of `O=C(/C=C/c1ccccc1)c1ccc(O)c(CN2CCN(c3cc4c(cc3F)c(=O)c(C(=O)O)cn4C3CC3)CC2)c1`, the growth was 4.62% (active).
`CCOC(=O)c1sc2nc(-c3cccc(OC)c3)nc(N3CCOCC3)c2c1C` gave a growth of 99.5%.
Work on `CCCCCCCCCCCCC[N+](C)(C)Cc1ccccc1` yielded a growth of 13.5%.
For `CCCOc1ccc2nc(NC(=O)OC)[nH]c2c1`, the growth was -5.89% (active).
For `Nc1n[nH]c2ccc([C@@H]3Nc4ccc5cn[nH]c5c4[C@H]4C5CCC(C5)[C@@H]34)cc12` (stereo partly drawn), the growth was 13.2%.
In the case of `O=c1nc2oc3ccc4ccccc4c3cc-2s1`, the growth was 9.97% (active).
`COC(=O)c1cccc(NC(=O)c2ccc(-c3cccc(N)c3)o2)c1` was tested, and the growth was 98.4%.
Compound `CCOC(=O)c1c(C)oc2ncnc(N3CCN(C(=S)Nc4ccccc4)CC3)c12` has a growth of 96%.
Compound `CCCCN(CCCC)CCCn1c(-c2ccccc2)ccc1-c1ccccc1` has a growth of 60%.
`CN1CCN(CCCOc2cccc3nc(Nc4ccc(Cl)c(F)c4)ccc23)CC1` gave a growth of 46%.
In the case of `COc1cccc(/C=N/NC(=O)c2ccccc2Nc2ccnc(C(F)(F)F)c2)c1O`, the growth was 18.6%.
`COc1cc2nc(N3CCCC3)nc(NCc3ccccc3)c2cc1OC` was tested, and the growth was 71.1%.
With `COc1cc2c(cc1-c1c(C)noc1C)ncc1nc(-c3ccccn3)n([C@H](C)COC(F)F)c12` the growth was 60.4%.
Work on `COc1cccc(-c2nc3sccn3c2-c2ccnc(NCCCNS(=O)(=O)c3c(Cl)cccc3Cl)c2)c1` yielded a growth of 50.9%.
`N#Cc1c(-c2ccc(Cl)cc2)nc(NN=Cc2ccco2)nc1N1CCOCC1` was tested, and the growth was 73.8%.
`O=C(Nc1cccc2[nH]c(C(F)(F)F)nc12)c1ccc(-n2cnnn2)cc1` was tested, and the growth was 92.5%.
Compound `CC1CCNC(C)C1` (stereo not drawn) has a growth of 103%.
With `CCN(CC)c1ccc(-c2cc(-c3cc(OC)c(OC)c(OC)c3)nc(N3CCOCC3)c2C#N)cc1` the growth was -54.6% (active).
